The nature of test [1]: Quantitative High-Throughput drug screen in 47 multiple myeloma cell lines against the NCATS MIPE library collection: MM1S_ATCC cell viability assay (AID 1918980). Further: nearly all actives have a fitted effect of over 45% in size. The essentials:
(§1)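 Myeloma cells (500/well) treated with MIPE 4.0 compounds for 48 h at 37 °C, 5% CO2. Viability read as ATP via CellTiter-Glo luminescence after 5 min at RT; DMSO-only wells = 100%, media-only = 0% viability.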

Test [2] can be described thus: Quantitative High-Throughput drug screen in 47 multiple myeloma cell lines against the NCATS MIPE library collection: LP1_DSMZ cell viability assay (AID 1918982). Further: nearly all actives have a fitted effect of over 35% in size. Put shortly:
as §1

Test [3] can be described thus: Quantitative High-Throughput drug screen in 47 multiple myeloma cell lines against the NCATS MIPE library collection: KMS28PE_JCRB cell viability assay (AID 1918983). Further: nearly all actives have a fitted effect of over 35% in size. Put shortly:
as §1

A short description of test [4]: Quantitative High-Throughput drug screen in 47 multiple myeloma cell lines against the NCATS MIPE library collection: L363_DSMZ cell viability assay (AID 1918984). Further: nearly all actives have a fitted effect of over 40% in size. Put shortly:
as §1

The nature of test [5]: Quantitative High-Throughput drug screen in 47 multiple myeloma cell lines against the NCATS MIPE library collection: KMS34_JCRB cell viability assay (AID 1918985). Further: nearly all actives have a fitted effect of over 40% in size. The essentials: as §1
Test [6] is described as follows: Quantitative High-Throughput drug screen in 47 multiple myeloma cell lines against the NCATS MIPE library collection: OCIMY7_PLB cell viability assay (AID 1918987). Further: nearly all actives have a fitted effect of over 65% in size. To be noted: OCI-MY7 myeloma viability, CellTiter-Glo ATP, 48 h; viability (% of DMSO): at 45.8 µM (top of the series). The essentials:
as §1
A general note: ATP-based viability assays read luminescence as a measure of living cells.

Test [7] can be described thus: Quantitative High-Throughput drug screen in 47 multiple myeloma cell lines against the NCATS MIPE library collection: OCIMY5_PLB cell viability assay (AID 1918988). Further: nearly all actives have a fitted effect of over 65% in size. Put shortly:
as §1

The nature of test [8]: Quantitative High-Throughput drug screen in 47 multiple myeloma cell lines against the NCATS MIPE library collection: OPM1_PLB cell viability assay (AID 1918989). Further: nearly all actives have a fitted effect of over 40% in size. Put shortly: as §1
Test [9] is described as follows: Quantitative High-Throughput drug screen in 47 multiple myeloma cell lines against the NCATS MIPE library collection: SKMM1_PLB cell viability assay (AID 1919863). Further: nearly all actives have a fitted effect of over 35% in size. The conditions noted are these: SKMM1 myeloma viability, CellTiter-Glo ATP, 48 h; viability: stronger effect = lower value. The essentials: as §1
Test [10] in a line: Quantitative High-Throughput drug screen in 47 multiple myeloma cell lines against the NCATS MIPE library collection: MM1R_ATCC cell viability assay (AID 1918981). Further: nearly all actives have a fitted effect of over 35% in size. Put shortly: as §1

Records with an inconclusive call do not appear. A number with no mark means an inactive call. Activity calls are given as the source filed them. The call rests on the fitted dose curve; in most records, active means well fitted cell-killing curve with a large enough effect; inconclusive means small, poorly fitted or top-dose-only effect, or effect the other way; inactive means no such curve, though single readings can be large or run the other way. Starred links: 1 amine or outer side, 2 acyl side, 3 side chain; linkers in the order of their positions; H or OH if unused. Positions of bridges follow the written chain, without caps; N, C: chain ends. Non-standard residues stand in square brackets, D forms with d. Residues, ends and D or L forms follow the SMILES beside them. Chains are numbered I, II in the order given. Actinocin(9to1) = Cc1c2oc3c(C)ccc(C(=O)[*:1])c3nc-2c(C(=O)[*:2])c(N)c1=O; NMeV = CN[CH](C(=O)O)C(C)C; Sar = CNCC(=O)O
Potency means the concentration at half of the fitted maximal effect.

In the case of `COc1cccc2c1C(=O)c1c(O)c3c(c(O)c1C2=O)C[C@@](O)(C(=O)CO)C[C@H]3O[C@H]1C[C@H](N)[C@H](O)[C@H](C)O1`, the Potency is 20.9 nM (active) in [1]; 74.3 nM (active) in [2]; 166 nM (active) in test [3]; 743 nM (active) in [4]; 235 nM (active) in [5]; 166 nM (active) in [6]. Moreover, the Potency was 166 nM (active) in test [7], 526 nM (active) in test [8] and 209 nM (active) in test [9].

Turning to `C=CC(=O)Nc1cc(NC(=O)c2ccc(C)c(NC(=O)c3ccno3)c2)cc(C(F)(F)F)c1`, the Potency is 16600 nM (active) in test [1]; 20900 nM (active) in [10]; 16600 nM (active) in [6]; 18700 nM (active) in [7]; 23500 nM (active) in [8]; 18700 nM (active) in [9].

For the molecule `CO[C@@H]1[C@@H](O)[C@H](O)[C@@H](n2c3c(Cl)cccc3c3c4c(c5c6cccc(Cl)c6[nH]c5c32)C(=O)NC4=O)O[C@@H]1CO`, the Potency was 372 nM (active) in test [1]; 6620 nM (active) in [2]; 1320 nM (active) in test [3]; 1050 nM (active) in test [4]; 1320 nM (active) in test [5]; 148 nM (active) in [6]. Moreover, the figures for the Potency in test [7], in test [8] and in test [9] were 2090 nM (active), 2090 nM (active) and 2350 nM (active), respectively.

As for `CC(O)(C#Cc1ccc2c(c1)N(c1nc(N)ncc1Cl)CC2)c1nccs1` (configuration not stated), the Potency is 11800 nM (active) in [1]; 18700 nM (active) in test [10]; 16600 nM (active) in [4]; 2640 nM (active) in [6]; 20900 nM (active) in [7]; 14800 nM (active) in test [8].

Turning to `CC(=O)[C@]1(O)Cc2c(O)c3c(c(O)c2[C@@H](O[C@H]2C[C@H](N)[C@@H](O)[C@H](C)O2)C1)C(=O)c1ccccc1C3=O`, the Potency in test [1] was 16.6 nM (active); in test [2], 1320 nM (active); in test [3] it was 187 nM (active); in [4], 1320 nM (active); in test [5] it was 235 nM (active); in test [6], 166 nM (active). Further, the values for the Potency in test [8] and in test [9] were 418 nM (active) and 187 nM (active), respectively.

Turning to `Cc1c2oc3c(C)ccc(C(=O)NC4C(=O)NC(C(C)C)C(=O)N5CCCC5C(=O)N(C)CC(=O)N(C)C(C(C)C)C(=O)OC4C)c3nc-2c(C(=O)NC2C(=O)NC(C(C)C)C(=O)N3CCCC3C(=O)N(C)CC(=O)N(C)C(C(C)C)C(=O)OC2C)c(N)c1=O` (configuration not stated) (I: TVP[Sar][NMeV] / II: TVP[Sar][NMeV]; ester I:1-I:C, II:1-II:C; linker I:N-II:N via Actinocin(9to1); configuration not given here), the Potency result in test [1], in test [2], in test [3], in test [4], in [5] and in [6] was “inactive” each time. Also, the Potency entry in test [7] and in test [8] was “inactive” each time. In addition, the viability in test [9] was -11%.

In the case of `CC(N[C@H]1CCCC[C@H]1NC(=O)c1ccc(Cl)cc1)c1cccc2ccccc12` (some centres not stated), the results for the Potency in test [1] and in [4] were 8330 nM (active) and 83.3 nM (active), respectively. The Potency entry in [2], in test [3] and in test [8] was “inactive” throughout. The viability in test [9] is 94.8%.

Consider `COC(=O)[C@H](CCCN=C(N)N)NS(=O)(=O)c1ccc(C)cc1`, for which the Potency result in [1], in test [2], in [3], in [4], in test [5] and in [7] was “inactive” each time. For the same molecule, in [9], the viability was 122%.

Turning to `CC(C)N1[N]C(=C2C=c3cc(O)ccc3=N2)c2c(N)ncnc21`, the Potency in test [1] was 469 nM (active); in test [2], 2.6 nM (active); in test [3] it was 209 nM (active); in test [4], 59 nM (active); in [5], 296 nM (active); in test [6] it was 743 nM (active). Further, the Potency in test [7] was 1180 nM (active); in [8], 296 nM (active); in [9] it was 118 nM (active).

For the molecule `Oc1cc(-c2nc(-c3ccccc3)[nH]c2-c2ccncc2)ccc1Cl`, the Potency in test [1] was 4690 nM (active); in [3], 20900 nM (active); in test [4], 332 nM (active); in test [5] it was 16600 nM (active); in test [7], 18700 nM (active); in [8], 14800 nM (active). The Potency in test [9] is 16600 nM (active). Further, in [2], the Potency result is “inactive”.

Regarding `NC(=O)c1ncn([C@@H]2O[C@H](CO)[C@@H](O)[C@@H]2O)c1O`, the Potency result in test [1], in test [10], in test [4] and in [5] was “inactive” throughout. Also, the viability in test [9] is 102%.

On to `Cc1cc(C(=O)NOCCO)c(Nc2ccc(I)cc2F)n(C)c1=O`, for which the Potency in test [1] is 2960 nM (active). Moreover, the Potency result in test [2], in [3] and in test [4] was “inactive” in each case. The viability in test [9] was 90.9%.

`NC(=O)Nc1sc(-c2ccc(F)cc2)cc1C(N)=O`: the Potency in test [1] is 332 nM (active); in test [10], 4690 nM (active); in test [4], 83.3 nM (active); in [5], 2640 nM (active); in test [6] it was 662 nM (active); in [8], 833 nM (active). Further, the Potency in test [9] is 11800 nM (active).

Consider `C[C@H]1[C@@H](OC(=O)CCC(=O)O)O[C@@H]2O[C@@]3(C)CC[C@@H]4[C@H](C)CC[C@@H]1[C@@]24OO3`, for which the Potency in [1] is 18700 nM (active); in [10], 14800 nM (active); in test [5], 1320 nM (active); in [6], 833 nM (active); in test [8], 2960 nM (active); in test [9], 4690 nM (active).

As to `CC(=O)O[C@]1(C(C)=O)CC[C@H]2[C@@H]3C=C(C)C4=CC(=O)CC[C@]4(C)[C@@H]3CC[C@@]21C`, the Potency in test [1] is 2350 nM (active); in [10] it was 11800 nM (active); in test [4] it was 9350 nM (active). Also, the Potency result in test [5] was “inactive”.

As for `COc1cc(OC)c(C=CS(=O)(=O)Cc2ccc(OC)c(NCC(=O)O)c2)c(OC)c1`, the Potency is 4180 nM (active) in test [1]; 2350 nM (active) in test [10]; 46.9 nM (active) in test [4]; 209 nM (active) in test [5]; 264 nM (active) in [6]; 590 nM (active) in test [7]. Further, the Potency in [8] was 332 nM (active); in test [9], 235 nM (active).

Broadly, the viability is a read-out of living cells in per cent, often relative to untreated cells.

These data come from PubChem BioAssay (NCATS).
